# Compound activity deposited in PubChem by several laboratories.
# GDH-TPI counter-1 – GDH-TPI coupled enzyme inhibition counter-screen | GDH-TPI coupled enzyme counterscreen, NADH absorbance | inhibition, % at 4.8 µM | actives 1.2% (n = 360,000) | AID 588335; in the data active = inhibition above about 30%;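 also: 0% = DMSO wells and 100% = wells lacking the enzyme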
# PrPC TRFRET – inhibitors of human cell surface prion protein PrPC | P04156 | TR-FRET read-out | actives 0.43% (n = 370,000) | inhibition, % at 13.8 µM; in the data active = inhibition above about 24%; also: 0% = median of the test wells and 100% = reference compound wells
# BJeLR lethal – BJeLR cell viability loss | BJeLR (HRASV12) viability, CellTiter-Glo ATP luminescence, 48 h | inhibition, % (no concentration beside the values) | actives 0.17% (n = 300,000) | AID 1554; in the data active = inhibition above about 50%
# FBA Mtb inh – inhibitors of M. tuberculosis fructose-bisphosphate aldolase; purified M. tuberculosis FBA, fluorescence read-out; AID 588726; actives 2.3% (n = 360,000); P9WQA3; inhibition, % at 1 µM;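 also: 0% = vehicle and 100% = reference inhibitor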
# Target sequence (P9WQA3 whole entry, looked up): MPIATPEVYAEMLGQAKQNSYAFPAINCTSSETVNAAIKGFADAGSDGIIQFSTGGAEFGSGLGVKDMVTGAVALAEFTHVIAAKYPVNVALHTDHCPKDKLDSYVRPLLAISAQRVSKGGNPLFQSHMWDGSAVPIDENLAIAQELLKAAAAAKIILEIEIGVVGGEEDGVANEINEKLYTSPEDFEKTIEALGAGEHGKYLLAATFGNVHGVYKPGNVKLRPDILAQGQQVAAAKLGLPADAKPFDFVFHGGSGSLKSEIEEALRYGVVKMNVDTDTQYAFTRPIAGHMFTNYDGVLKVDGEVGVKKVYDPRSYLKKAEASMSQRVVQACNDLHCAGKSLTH
# RecA intein inh – blocks M. tuberculosis RecA intein splicing. cell-free RecA intein splicing, fluorescence. inhibition, % (concentration not given with the values). AID 2221. actives 0.75% (n = 290,000). P9WHJ3; in the data active = inhibition above about 30%;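 also: 0% = vehicle wells and 100% = reference inhibitor control wells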
# Mtb FBA inh conf – confirmation of M. tuberculosis fructose-bisphosphate aldolase inhibitors; shares compounds with FBA Mtb inh; purified M. tuberculosis FBA, fluorescence read-out; inhibition, % at 1 µM; AID 651616; actives 78% (n = 5,600);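 also: 0% = vehicle wells and 100% = reference inhibitor wells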
# GDH-TPI counter-2 – GDH-TPI inhibition counter-screen for FBA inhibitors. GDH-TPI coupled enzyme counterscreen, fluorescence. shares compounds with FBA Mtb inh. AID 652141. actives 81% (n = 5,600). inhibition, % at 1 µM; in the data active = inhibition above about 10%
# GDH-TPI dose – GDH-TPI dose response counter-screen for Mtb FBA | shares compounds with FBA Mtb inh | GDH-TPI coupled enzyme assay, fluorescence, artifact counterscreen | IC50, µM | actives 79% (n = 170) | AID 652145; call rule not given here
# Active calls of the source: *; . = no result given; + = active, no number. Sampled rows, rich in hits. Any-hit rate of the full collection: about 4.2%. Rule as the data show it, unless noted: active = inhibition above about 27%; inactive = the rest.
SMILES,GDH-TPI counter-1,PrPC TRFRET,BJeLR lethal,FBA Mtb inh,RecA intein inh,Mtb FBA inh conf,GDH-TPI counter-2,others
O=C1Cn2c(nc3ccccc32)-c2ccccc2N1,7,8,0,4,0,.,.,
Cn1c2ccccc2c(=O)c2ccc(NCc3ccc4c(c3)OCO4)cc21,15,16,.,88*,.,175*,110*,
COC(=O)CCCC1=CC2=C(c3ccccc3)C(=O)C(C)(OC(=O)C3CCCC3)C(=O)C2=CN1Cc1ccco1 (stereo unspecified),3,-7,-1,-4,8,.,.,
C[C@@H]1CN(c2ccc(N3CCNC[C@@H]3C)cc2C#N)C[C@H](C)O1,.,-6,.,.,.,.,.,
Cc1nnc(NC(=O)CCS(=O)(=O)c2ccccc2)s1,5,2,1,5,2,.,.,
Cc1cccn2c(=O)c3cc(C(=O)N4CCN(C(=O)c5ccco5)CC4)n(C)c3nc12,26,-6,1,81*,-16,+,+,
COc1cc2c(cc1OC)C(c1ccc(Cl)cc1)=NCC2,11,1,-1,-1,-1,.,.,
Cc1cc(NCCN2CCOCC2)n2c(nc3ccccc32)c1C#N,6,-16,-2,58*,-126,104*,81*,
COC(=O)c1cc2c(c3c4cc(F)ccc4n(S(=O)(=O)c4ccc(C)cc4)c13)C(=O)N(C)C2,.,-1,.,.,.,.,.,
O=S(=O)(c1ccccc1)N1CCCc2nc(-c3ccccc3)ccc21,.,-3,.,.,.,.,.,
CCCc1cc(=O)oc2cc(OCc3ccc(C(=O)O)o3)ccc12,13,-2,8,36*,1,17,1,GDH-TPI dose=4.8*
CCN1CCN(C(=O)c2cn(CCOC)c(=O)c3c2c2ccccc2n3C)CC1,20,7,-4,48*,1,171*,129*,
Cc1cc(C)c(C#N)c(N2CCCC(C(N)=O)C2)n1 (stereo unspecified),-3,8,-4,57*,-4,+,+,
Cc1ccnc(NS(=O)(=O)Cc2ccccc2)c1,-4,12,8,44*,-3,103*,68*,
CC(C)CNC(=S)N(CCCO)Cc1cc2cc3c(cc2[nH]c1=O)OCO3,21,-1,-3,33*,.,148*,98*,
O=C1N=C(N2CCOCC2)S/C1=C\c1ccncc1,21,-12,13,-1,1,.,.,
CC(C)CC(O)(CC(C)C)c1cn(C(=O)N(c2ccccc2)c2ccccc2)nn1,.,3,.,.,.,.,.,
N#Cc1ccc(-c2csc(NC(=O)C3CC3)n2)cc1,5,-6,5,50*,-2,91*,71*,
CCCc1nc2oc3c(NCC(C)O)ncnc3c2c2c1CCCC2 (stereo unspecified),1,-4,-2,36*,1,68*,45*,
O=C(CSc1ccccc1)N1CCC(Oc2cccnc2)CC1,.,0,.,.,.,.,.,
Cc1ccc(N(C)S(=O)(=O)c2cc(-c3cnc(C4CC4)o3)ccc2C)cc1,-9,-7,3,-1,-4,.,.,
NC(=O)C1CCN(c2ncc(C(F)(F)F)cc2Cl)CC1,-3,5,0,1,0,.,.,
CCOc1ccccc1/C=C/c1cc(C(=O)O)c2ccccc2n1,9,2,-5,29*,1,91*,71*,
Cc1ccccc1N1CCN(S(=O)(=O)c2ccc3c(c2)oc(=O)n3C)CC1,.,5,.,.,.,.,.,
CCCN1CCN(C(c2cc3cc4c(cc3[nH]c2=O)OCO4)c2nnnn2C(C)(C)C)CC1 (stereo unspecified),12,-1,0,66*,-7,58*,-3,
SMILES,GDH-TPI counter-1,PrPC TRFRET,BJeLR lethal,FBA Mtb inh,RecA intein inh,Mtb FBA inh conf,GDH-TPI counter-2,others
COc1ccc(-c2cc(C(F)(F)F)n3nc(C(=O)NCCN4CCOCC4)cc3n2)cc1,8,-18,-12,39*,-39,-1,-5,
CC(C)CC(=O)Nc1ccc2nn(-c3ccccc3)nc2c1,18,-4,-5,72*,4,3,-1,
CC(=O)Nc1ccc2nc(-c3ccncc3)[nH]c2c1,12,-4,10,32*,0,+,+,
Cc1oc2cc(O)ccc2c(=O)c1Oc1ccccc1,22,2,-1,101*,-2,83*,59*,
Cc1ccc2nc(-c3ccc(N4C(=N)SC5CS(=O)(=O)CC54)cc3)sc2c1 (stereo unspecified),20,-9,-2,48*,-1,80*,66*,
COc1ccc(NC(=O)N(C)[C@H]2C[C@H]3c4[nH]c5c(-c6ccccc6)cccc5c4CCN3C(=O)[C@H]2[C@H](C)O)cc1,.,2,.,.,.,.,.,
CNc1nc(N)c([N+](=O)[O-])c(Nc2ccccc2)n1,.,0,.,.,.,.,.,
CC(C)c1nnc(NC(=O)CCC(=O)NCc2ccccc2Cl)s1,-4,4,3,-1,0,.,.,
CN1c2cccc3cccc(c23)N(C)C1(C)C,16,-12,-4,72*,-5,1,4,
COC(=O)C1=CN(Cc2ccc(F)cc2)C=C(C(=O)OC)C1c1cc(OC)c(OC)c(OC)c1,2,-8,7,29*,-52,10,9,GDH-TPI dose=2.9*
O=C(Nc1ccc(Br)cc1)OC1CC2CC1[C@H]1CCCCN1[C@H]2Cc1ccccc1 (stereo partly specified),.,3,.,.,.,.,.,
Cc1c(OCC(=O)NCCCn2ccnc2)ccc2c3c(c(=O)oc12)CCCC3,8,4,5,31*,2,76*,64*,
CC(=O)c1cc(-c2ccc3c(c2)OCO3)c(=O)n2c1CCC2,.,21,.,.,.,.,.,
C[C@H]1C2CC(OC(=O)NCc3ccc(Cl)cc3)C(C2)[C@H]2CCCCN21 (stereo partly specified),.,-8,.,.,.,.,.,
Cc1cc(C)n2ncc(C(=O)NCc3ccc(Cl)cc3)c2n1,5,12,-4,34*,28,118*,89*,
N=c1c(C(=O)NC2CCCCC2)cc2c(=O)n3ccccc3nc2n1CCc1ccccc1,-5,-10,0,47*,-97,5,4,
Cc1nc(CS(=O)(=O)c2ccc(Cl)cc2)cc(Sc2ccccc2Cl)n1,3,-2,3,31*,4,110*,98*,
Cc1cccc(-c2cccc3c4c([nH]c23)[C@@H]2C[C@H](N(C)C(=O)c3ccccc3C)[C@H]([C@H](C)O)C(=O)N2CC4)c1,.,12,.,.,.,.,.,
Cc1cc(OC(C)C(=O)NCCCn2ccnc2)c2c(C)c(C)c(=O)oc2c1 (stereo unspecified),11,-6,2,79*,0,134*,99*,
CCc1cc(=O)oc2cc(C)cc(OC(C)C(=O)NCC(O)c3ccccc3)c12 (stereo unspecified),-7,-5,-2,59*,-4,+,+,
